The values that follow come from PubChem BioAssay AID2157 (National Center for Advancing Translational Sciences (NCATS), 2009).

Results filed as inconclusive are left out. The source made the active and inactive calls. Calls follow the shape of the dose curve; as a rule, active = well fitted inhibition curve with a large enough effect; inconclusive = small, poorly fitted or top-dose-only effect; inactive = no such curve, though single readings can be large or run the other way.

Sequence of Polyunsaturated fatty acid lipoxygenase ALOX15 (Homo sapiens) (P16050 whole entry, looked up): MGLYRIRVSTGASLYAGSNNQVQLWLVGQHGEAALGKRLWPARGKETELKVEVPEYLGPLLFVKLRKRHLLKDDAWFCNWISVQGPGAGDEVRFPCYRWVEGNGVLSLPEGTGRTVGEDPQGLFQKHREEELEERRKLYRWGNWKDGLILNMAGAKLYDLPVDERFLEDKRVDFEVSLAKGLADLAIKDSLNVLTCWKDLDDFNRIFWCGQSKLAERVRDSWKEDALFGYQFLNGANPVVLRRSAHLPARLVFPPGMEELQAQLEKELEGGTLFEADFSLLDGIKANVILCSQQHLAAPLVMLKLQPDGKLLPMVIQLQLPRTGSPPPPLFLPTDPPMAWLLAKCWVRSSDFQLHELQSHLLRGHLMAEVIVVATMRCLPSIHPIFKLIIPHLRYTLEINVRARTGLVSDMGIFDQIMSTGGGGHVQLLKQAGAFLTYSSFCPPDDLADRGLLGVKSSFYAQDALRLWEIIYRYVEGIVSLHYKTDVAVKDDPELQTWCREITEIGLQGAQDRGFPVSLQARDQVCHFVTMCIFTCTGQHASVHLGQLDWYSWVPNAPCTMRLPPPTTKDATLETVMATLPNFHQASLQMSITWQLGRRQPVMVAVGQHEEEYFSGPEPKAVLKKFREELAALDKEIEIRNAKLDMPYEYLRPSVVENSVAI

This assay concerns the target Polyunsaturated fatty acid lipoxygenase ALOX15 (Homo sapiens) (UniProt P16050). Nature of the assay: Confirmation qHTS Assay for Inhibitors of 15-hLO (15-human lipoxygenase). As to conditions: purified enzyme, xylenol orange hydroperoxide absorbance; max response: stronger effect = lower value. The text has this: Assay Provider: Holman, T.R., University of California, Santa Cruz Screening Center PI: Austin, Christopher P. Screening Center: NIH Chemical Genomics Center Human lipoxygenase 15hLO-1 is a member of the closely related lipoxygenase family of enzymes which catalyze the site-specific oxidation of arachidonic acid to various hormone precursor molecules and as such is a candidate for drug development in a variety of disease areas, such as cancer and inflammation. Inhibition of 15hLO-1 activity was screened by utilizing arachidonic acid as a substrate. The extent of hydroperoxide product formation was measured by a secondary chromogenic reaction in which xylenol orange (XO, Sigma-Aldrich, cat. number 39,818-7) reacts with the ferric ions produced from the reaction between the hydroperoxide and ferrous ions. The Fe(III)-XO complex is characterized with red-shifted absorbance at 560 nm. A purified preparation of human 15hLO-1 was supplied by Professor Ted Holman, University of California, Santa Cruz. This assay includes some confirmation and follow-up compounds for related primary screening assay AID 887.
Assay Protocol: Buffer: 25 mM Hepes pH 7.5, 0.01% Triton X-100. Reagents/Controls: Buffer in columns 3 and 4 as negative control (no enzyme). Substrate solution: 50 uM arachidonic acid (Sigma-Aldrich, St. Louis, MO) final concentration dispensed throughout the plate. Enzyme: 40 nM 15hLO-1 final concentration in columns 1, 2, 5-48. Column 1 is neutral (100% activity). Column 2 contained pin-transferred titration of NDGA (nordihidroguaiaretic acid, Sigma-Aldrich, N 5023, top concentration 10 mM in DMSO, then 1:2 dilution in duplicate). (Dilution factor: 23 nL into 4 uL.) Chromogenic detection reagent (divalent iron/xylenol orange, Fe-XO): 200 uM xylenol orange plus 300 uM ferrous ammonium sulfate prepared freshly in 50 mM sulfuric acid. Assay Steps: Three uL of enzyme were dispensed to 1536-well Greiner black clear bottom plates. Compounds and controls (23 nL) were transferred via Kalypsys PinTool. The plates were incubated for 15 min at room temperature, and then 1 uL of substrate solution was added to start the reaction. After room temperature incubation for 6 minutes, 4 uL of Fe-XO solution was added to each well followed by a short spin (1000 rpm, 15 sec) and the plates were then incubated for 30 min. The absorbance at 405 and 573 nm were measured using ViewLux (Perkin-Elmer) High-throughput CCD imager and absorbance protocol settings. The 573-to-405 absorbance ratio was used to compute reaction progress.
(In general: qHTS replaces the single test concentration by a dilution series.)
`COc1cccc(-c2nccc(NCc3ccccc3OC)n2)c1`: the Potency is 11.2 µM (active).

Take `COCCSc1ccccc1C(=O)NCc1ccco1`: the max response was -26.5% (inactive).

Turning to `COc1ccccc1-n1c(SCC(=O)Nc2ccc(C)cc2)nc(O)cc1=O`, the max response is -8.11% (inactive).

For `CCOC(=O)c1c(NC(=O)CN2CCOCC2)sc2c1CCCC2`, the Potency was 31.6 µM (active).

For the compound `CN(C)CCC(=O)c1ccc(Cl)cc1`, the max response was -16.6% (inactive).

For `O=C(Nc1nc2n(n1)C(c1ccccc1)CC(c1ccc(Cl)cc1)N2)c1ccco1` (configuration not stated), the max response was -20.1% (inactive).

Consider `Cc1cc(Nc2nnnn2-c2ccccc2)n(-c2ccc(Cl)cc2)n1`, for which the max response was -13% (inactive).

For the compound `CCCC(=O)NC(c1ccco1)c1cc(Cl)c2cccnc2c1O` (configuration not stated), the max response was -17.9% (inactive).

Regarding `COC(=O)c1ccc2c(c1)C(=O)N(C1CCCCC1)C2=O`, the max response is -13.1% (inactive).

As to `COc1ccccc1CNc1ncncc1-c1ccoc1`, the Potency is 11.2 µM (active).

For `COc1ccc(OC)c(NC(=O)NC2(C(F)(F)F)Oc3ccccc3O2)c1`, the max response is -7.82% (inactive).

Regarding `O=C(c1ccncc1)N1CCC2(CCCN(Cc3nccs3)C2)CC1`, the max response was -6.92% (inactive).

Turning to `Clc1ccc(NNc2ccnc3cc(Cl)ccc23)cc1`, the max response was -9.48% (inactive).

Take `Cc1cc(/C=N/NC(=O)Cn2c3ccccc3c(=O)c3ccccc32)c(C)n1-c1ccccc1`: the Potency is 11.2 µM (active).

With `Cc1ccc(OCC(=O)Nc2ccc(N3CCCC3)cc2)cc1C`, the Potency is 15.8 µM (active).

For the compound `Cc1noc(C)c1-c1nc(N(C)Cc2ccco2)c2ccccc2n1`, the max response is -25.4% (inactive).

Regarding `CCOc1ccc(NS(=O)(=O)c2ccc3[nH]cc(C(=O)N(CC)CC)c(=O)c3c2)cc1`, the max response is -12.4% (inactive).

As to `CCC(=O)N(Cc1cc(=O)[nH]c2ccccc12)C1CCCCC1`, the max response was -6.49% (inactive).

Turning to `O=C(Nc1cccc(F)c1)N1CCCC2(CCN(C(=O)c3ccco3)CC2)C1`, the max response is -7.24% (inactive).

For `Oc1ccc2ccccc2c1CNc1cnc2ccccc2c1`, the Potency is 14.1 µM (active).

Consider `O=C1C2C3CCCC3=C3CCCC3C2C(=O)N1c1cccc(Cl)c1` (configuration not stated), for which the Potency is 14.1 µM (active).

On to `Cc1cccc(CNc2ncnc3ccc(-c4ccc5c(c4)OCO5)cc23)c1`, for which the max response is -24.2% (inactive).

Turning to `NC(=O)c1cccc2c3c([nH]c12)CCCC3`, the Potency is 10 µM (active).

As for `CCCCn1c(Cc2ccccc2)n[nH]c1=S`, the max response is -14.5% (inactive).

Turning to `O=C(C1=C(O)C(=O)N(Cc2ccco2)C1c1cccnc1)c1cc2ccccc2o1` (configuration not stated), the max response is -10.1% (inactive).

As to `CC(=O)NCCNc1ncncc1-c1ccc(N(C)C)cc1`, the max response is -61.2% (inactive).

On to `Cc1c(N/C=C/C(=O)c2cccs2)c(=O)n(-c2ccccc2)n1C`, for which the max response was -25.2% (inactive).

Consider `Clc1ccc(-c2nnc(C3CCCCC3)o2)cc1`, for which the max response was -10.3% (inactive).

For the compound `O=C(Nc1nnc(-c2ccco2)s1)C1CCCCC1`, the max response was -11.3% (inactive).

Take `O=C(Nc1nnc(-c2ccccc2)o1)c1ccc(Cl)cc1`: the max response was -12.7% (inactive).

As for `c1csc(C2Nc3cccc4cccc(c34)N2)c1`, the Potency was 8.91 µM (active).

`CN1CCN(C(c2cccnc2)c2ccc3cccnc3c2O)CC1` (configuration not stated): the max response is -27.2% (inactive).

In the case of `O=C(Cc1cc(=O)[nH][nH]1)N/N=C/C=C/c1ccccc1`, the max response was -11.2% (inactive).

`COc1ccc(NC(=O)CSc2nc(O)cc(=O)n2-c2ccccc2OC)cc1`: the max response is -13.4% (inactive).

In the case of `Cc1ccc(-c2ccc(/C=C3\C(=O)ON=C3c3ccccc3)o2)c([N+](=O)[O-])c1`, the Potency is 2.51 µM (active).

In the case of `COC(=O)c1ccc(C(=S)N2CCOCC2)cc1`, the Potency is 15.8 µM (active).

Consider `COc1cccc(-c2nc(NC3CCNCC3)c3ccccc3n2)c1`, for which the max response was -13.6% (inactive).
